Assay results published in PubChem BioAssay (NCATS).
Inconclusive results are not listed. The source made the active and inactive calls. Unless noted, calls follow the shape of the full dose curve.

Assays:
[1] = AP1 Signaling Pathway (AID 357; active = well fitted curve in either direction with a large enough effect, not every such curve was filed as active;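 also: ME-180 reporter cells stimulated with EGF at its EC50 level; % is scaled to controls: 0 for no effect and ±100 for the full control effect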)
Outline: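 Modulation of EGF-driven AP-1 transcription was assessed with a beta-lactamase reporter in ME-180 cells. Compound and EC50 EGF were co-incubated 5 hours at 37 °C before 2.5-hour CCF4 loading at room temperature and dual-emission reading.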

[2] = biological target: Cytochrome P450 1A2 (Homo sapiens) (UniProt P05177); experiment: p450-cyp1a2 (AID 410); also: potency is read from the fitted curve at half-maximal effect;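 as to activity change, negative = inhibition: -100% = full effect of reference inhibitor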
Outline: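 Human CYP1A2 (20nM) demethylated Luciferin-ME at its Km (100uM) in 100mM KPO4. After 10 min compound preincubation, NADPH regeneration ran the reaction 60 min at room temperature. Luciferin was read by luminescence, normalized to 57 uM furafylline.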

[3] = Stat Signaling Pathway (AID 446; active = well fitted curve in either direction with a large enough effect, not every such curve was filed as active;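 also: ME-180 cervical cancer cells given 40 pM IL-6 alongside compound; SIE-controlled beta-lactamase reporter measured as 460/530 nm FRET emission ratio; % is scaled to controls: 0 for no effect and ±100 for the full control effect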)
Outline: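 IL-6/STAT signaling read in ME-180 cells via an SIE beta-lactamase reporter. Stimulus was 40 pM IL-6 (its AC50) for 5 hrs, so both activation and inhibition register.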

[4] = biological target: Glucocorticoid receptor (Homo sapiens) (UniProt P04150); experiment: GR-GFP Redistribution (AID 450;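 active = compounds whose dose series gives a full or clear partial fitted curve of increased nuclear translocation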; also: potency is read from the fitted curve at half-maximal effect); conditions: U2OS GR-GFP nuclear translocation, laser cytometry, 2 h
[5] = biological target: Glucocorticoid receptor (Homo sapiens) (UniProt P04150); experiment: GR-EFC Redistribution (AID 451); conditions: CHO-K1 GR-EFC translocation, beta-gal luminescence, 2 h; also: potency is read from the fitted curve at half-maximal effect
Outline: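 CHO-K1 cells expressing nuclear EA and GR-ED fragments of b-gal; compounds titrated up to 46 uM final, 2 h at 37 C. GR nuclear translocation read as complemented b-gal luminescence after 1 h RT detection.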

[6] = biological target: Mitogen-activated protein kinase 10 (Mus musculus) (UniProt Q61831); experiment: JNK3 AlphaScreen Assay (AID 530; active = well fitted curve in either direction with a large enough effect, not every such curve was filed as active;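 also: kinase came from lysate of stimulated human HepG2 cells; signal reports phosphorylation of biotinylated GST-cJun 1-79 at Ser73 with 10 µM ATP; % is scaled to controls: 0 for no effect and ±100 for the full control effect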)
Outline: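 qHTS format: compounds tested as titrations against IL-1beta/TNF-alpha-activated HepG2 lysate JNK3 with biotin-GST-cJun substrate and 10 uM ATP at room temperature. Loss of anti-phospho-cJun AlphaScreen signal indicates inhibition.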

[7] = qHTS Assay for Lipid Storage Modulators (AID 1519); conditions: Drosophila S3 cells, BODIPY lipid droplet/cell ratio, laser cytometry, cells loaded with oleic acid
Outline: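 Cells seeded at 5,000 per well were treated with compounds over a concentration series and loaded with oleic acid (400 uM, as added). Lipid droplet fluorescence (488 nm excitation, 500-530 nm channel) was read by laser-scanning cytometry and normalized to 20 uM Triacsin C.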

[8] = biological target: Ubiquitin carboxyl-terminal hydrolase 1 (Homo sapiens) (UniProt O94782); experiment: Inhibitors of USP1/UAF1: Pilot qHTS (AID 504865; active = well fitted inhibition curve with a large enough effect;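 also: rhodamine fluorescence freed from ubiquitin-rhodamine substrate followed over time; top concentration of the series differs between compounds; % is scaled to controls: 0 for no effect and ±100 for the full control effect; nearly all actives have a fitted effect of over 35% in size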)
Outline: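 Enzyme-free wells gave the negative control, while test wells held 1nM USP1/UAF1 preincubated with compound for 15 min at room temperature. Ub-Rho at 150nM final started the reaction, and fluorescence at 480/540 nm was recorded kinetically.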

[9] = biological target: 3',5'-cyclic-AMP phosphodiesterase 4B (Homo sapiens) (UniProt Q07343); experiment: qHTS Assay for Inhibitors of PDE-IV (AID 607; active = well fitted activation curve with a large enough effect in the main read-out, with a control signal flat, not every such curve was filed as active; also: % of control where 0% means no effect)
Outline: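 Live HEK293 cells with a modified cyclic nucleotide-gated (CNG) channel report intracellular cAMP via membrane-potential dye fluorescence (ex 535/em 590 nm). Endogenous PDE-IV was targeted. Compounds were tested at up to 22.9 uM final; RO 20-1724 100 uM served as control.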

[10] = NFAT Signaling Pathway (AID 444; active = well fitted curve in either direction with a large enough effect, not every such curve was filed as active;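 also: carbachol stimulus at about its EC50 of 1 µM final; % is scaled to controls: 0 for no effect and ±100 for the full control effect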); conditions: Jurkat NFAT-bla M1, carbachol, beta-lactamase ratio, 5 h; at 17.2 µM (top of the series) unless noted
Outline: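 Jurkat cells with NFAT-driven β-lactamase reporter and co-expressed M1 receptor, stimulated with carbachol (final 1 uM, ~EC50), compound titration, 5 h at 37 °C. CCF4 loaded 1 h at RT; 460/530 nm ratio gave %activity and AC50.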

[11] = measured here: cell count channel max response
[12] = measured here: lipid channel max response

Glucocorticoid receptor (Homo sapiens), sequence (P04150 whole entry, looked up, the tested form may be a part): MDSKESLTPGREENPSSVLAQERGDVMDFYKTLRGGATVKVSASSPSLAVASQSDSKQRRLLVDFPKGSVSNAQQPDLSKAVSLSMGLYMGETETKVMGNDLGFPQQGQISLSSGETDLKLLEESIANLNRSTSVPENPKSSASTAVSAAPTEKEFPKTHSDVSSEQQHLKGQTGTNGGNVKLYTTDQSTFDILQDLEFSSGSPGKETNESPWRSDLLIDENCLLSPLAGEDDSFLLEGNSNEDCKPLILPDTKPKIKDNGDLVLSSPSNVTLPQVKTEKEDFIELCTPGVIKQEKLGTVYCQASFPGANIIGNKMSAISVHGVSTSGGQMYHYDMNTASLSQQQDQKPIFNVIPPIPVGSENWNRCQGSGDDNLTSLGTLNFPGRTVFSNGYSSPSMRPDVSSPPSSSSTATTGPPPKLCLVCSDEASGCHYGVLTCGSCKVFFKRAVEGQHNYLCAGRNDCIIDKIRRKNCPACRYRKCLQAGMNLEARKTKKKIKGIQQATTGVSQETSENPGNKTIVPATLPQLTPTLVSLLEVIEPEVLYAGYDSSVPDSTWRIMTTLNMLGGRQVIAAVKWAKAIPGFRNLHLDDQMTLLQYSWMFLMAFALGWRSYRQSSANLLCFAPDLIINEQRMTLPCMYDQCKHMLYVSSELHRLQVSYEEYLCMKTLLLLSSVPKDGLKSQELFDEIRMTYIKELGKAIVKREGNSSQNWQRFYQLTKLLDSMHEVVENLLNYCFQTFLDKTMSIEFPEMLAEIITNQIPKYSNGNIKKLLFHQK
3',5'-cyclic-AMP phosphodiesterase 4B (Homo sapiens), sequence (Q07343 whole entry, looked up): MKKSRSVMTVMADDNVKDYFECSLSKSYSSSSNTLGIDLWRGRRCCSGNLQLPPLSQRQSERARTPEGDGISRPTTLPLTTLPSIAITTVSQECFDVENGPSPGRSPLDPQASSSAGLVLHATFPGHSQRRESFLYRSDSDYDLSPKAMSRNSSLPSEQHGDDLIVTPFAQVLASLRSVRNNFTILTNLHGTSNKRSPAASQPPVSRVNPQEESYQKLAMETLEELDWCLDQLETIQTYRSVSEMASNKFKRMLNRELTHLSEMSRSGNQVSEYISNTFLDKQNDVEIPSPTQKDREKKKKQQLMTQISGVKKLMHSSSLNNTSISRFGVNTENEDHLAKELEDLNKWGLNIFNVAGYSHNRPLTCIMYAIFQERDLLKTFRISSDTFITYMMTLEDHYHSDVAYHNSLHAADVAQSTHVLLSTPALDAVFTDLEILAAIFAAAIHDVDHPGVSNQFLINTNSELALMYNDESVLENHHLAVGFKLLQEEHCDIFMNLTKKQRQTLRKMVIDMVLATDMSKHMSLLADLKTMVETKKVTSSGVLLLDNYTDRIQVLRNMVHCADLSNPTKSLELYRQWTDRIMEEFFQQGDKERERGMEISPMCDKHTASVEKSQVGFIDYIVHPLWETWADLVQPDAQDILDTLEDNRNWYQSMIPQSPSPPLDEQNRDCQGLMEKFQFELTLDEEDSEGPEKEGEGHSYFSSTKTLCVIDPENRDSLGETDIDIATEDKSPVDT
Cytochrome P450 1A2 (Homo sapiens), sequence (P05177 whole entry, looked up): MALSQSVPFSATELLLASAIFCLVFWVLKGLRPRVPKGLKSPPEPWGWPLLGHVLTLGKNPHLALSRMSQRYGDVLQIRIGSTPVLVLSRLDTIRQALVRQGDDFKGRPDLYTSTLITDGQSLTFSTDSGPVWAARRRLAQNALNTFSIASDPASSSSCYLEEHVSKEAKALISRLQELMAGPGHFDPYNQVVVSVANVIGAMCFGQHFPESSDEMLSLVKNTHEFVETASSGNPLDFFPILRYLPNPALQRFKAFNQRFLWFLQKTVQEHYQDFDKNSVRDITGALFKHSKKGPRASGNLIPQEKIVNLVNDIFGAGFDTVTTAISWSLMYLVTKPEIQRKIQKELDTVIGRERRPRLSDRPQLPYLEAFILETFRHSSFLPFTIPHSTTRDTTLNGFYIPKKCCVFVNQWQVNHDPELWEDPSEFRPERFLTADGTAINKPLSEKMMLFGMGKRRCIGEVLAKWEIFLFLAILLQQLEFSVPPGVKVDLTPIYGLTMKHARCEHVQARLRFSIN
Ubiquitin carboxyl-terminal hydrolase 1 (Homo sapiens), sequence (O94782 whole entry, looked up): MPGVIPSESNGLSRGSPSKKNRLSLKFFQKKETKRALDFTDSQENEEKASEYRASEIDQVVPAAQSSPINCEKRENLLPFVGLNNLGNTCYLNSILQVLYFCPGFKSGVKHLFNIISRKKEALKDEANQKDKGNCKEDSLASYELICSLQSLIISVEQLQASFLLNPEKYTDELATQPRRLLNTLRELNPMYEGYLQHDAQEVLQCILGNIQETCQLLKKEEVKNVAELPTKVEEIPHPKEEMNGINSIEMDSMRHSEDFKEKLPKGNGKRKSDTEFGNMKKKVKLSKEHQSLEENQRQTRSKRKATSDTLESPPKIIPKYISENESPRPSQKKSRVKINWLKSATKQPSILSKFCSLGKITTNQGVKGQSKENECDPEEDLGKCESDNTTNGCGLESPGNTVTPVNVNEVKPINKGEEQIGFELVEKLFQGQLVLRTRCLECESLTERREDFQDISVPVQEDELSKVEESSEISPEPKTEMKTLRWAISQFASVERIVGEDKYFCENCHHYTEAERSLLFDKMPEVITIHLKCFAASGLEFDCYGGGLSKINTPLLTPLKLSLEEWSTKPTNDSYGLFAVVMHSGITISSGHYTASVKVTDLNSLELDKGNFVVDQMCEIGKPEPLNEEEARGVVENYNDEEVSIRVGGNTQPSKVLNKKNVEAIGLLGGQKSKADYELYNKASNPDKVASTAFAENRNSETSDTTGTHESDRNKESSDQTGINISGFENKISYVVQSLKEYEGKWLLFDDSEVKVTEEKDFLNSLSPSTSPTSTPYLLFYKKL

| SMILES | outcome [1] | Potency [2] | outcome [3] | Potency [4] | Potency [5] | Potency [6] | activity change, negative = inhibition ([7]; at 25.7 µM (top of the series)) | max response [7, 11] | max response [7, 12] | Potency [8] | outcome [9] | activity change, negative = inhibition ([7]; at 57.5 µM (top of the series)) | activity change, negative = inhibition [10] |
| --- | --- | --- | --- | --- | --- | --- | --- | --- | --- | --- | --- | --- | --- |
| C#C[C@]1(O)CC[C@@H]2[C@H]3CCC4=Cc5oncc5C[C@]4(C)[C@@H]3CC[C@@]21C | inactive | 10 µM (active) | inactive | > 20.6 µM (inactive) | > 20.6 µM (inactive) | inactive | -2.17% (inactive) | -23.2% | -23.4% | inactive |  |  |  |
| CN1CCC2(CC1)CCN(C(=O)c1ccncc1)CC2 | inactive | inactive | inactive |  | > 46 µM (inactive) | inactive |  | 10.6% | 6.89% |  | inactive | -3.65% (inactive) |  |
| CN(C)CCO[C@@H](c1ccc(Cl)cc1)c1ccccn1 | inactive | inactive | inactive | > 20.6 µM (inactive) | > 20.6 µM (inactive) | inactive | -4.98% (inactive) | -21.7% | -26% | inactive | inactive |  |  |
| c1ccc2c(c1)CCCc1cc(NCCN3CCOCC3)nnc1-2 | inactive | inactive | inactive | > 20.6 µM (inactive) | > 20.6 µM (inactive) |  | -1.57% (inactive) | 0.476% | -2.33% |  | inactive |  |  |
| CCC(=O)OCC(=O)[C@@]1(OC(=O)CC)[C@H](C)C[C@@H]2[C@H]3CCC4=CC(=O)C=C[C@]4(C)[C@]3(Cl)[C@@H](O)C[C@@]21C | inactive | inactive | inactive |  |  |  | -9.54% (inactive) | -5.37% | -14.6% |  | inactive |  | -10.9% (inactive) |
| CN1CCCN([C@@H](c2ccccc2)c2ccc(Cl)cc2)CC1 | inactive | inactive | inactive | > 20.6 µM (inactive) | > 20.6 µM (inactive) | inactive | -4.42% (inactive) | 4.14% | 1.38% | inactive |  |  |  |
| NC(=O)N/N=C\c1ccc([N+](=O)[O-])o1 | inactive | 12.6 µM (active) | inactive | > 20.6 µM (inactive) | > 20.6 µM (inactive) | inactive | 0.117% (inactive) | -2.81% | -1.91% | inactive | inactive |  |  |
